# Records with an inconclusive call do not appear. Active and inactive are the calls of the source. Calls follow the shape of the dose curve; as a rule, active = well fitted curve in the direction sought with a large enough effect in the repeat runs; inconclusive = weak or mixed curves; inactive = no such curve, though single readings can be large; an effect the other way counts as inactive or inconclusive.
# Target: Estrogen receptor (Homo sapiens) (UniProt P03372)
# Test: qHTS assay to identify small molecule antagonists of the estrogen receptor alpha (ER-alpha) signaling pathway using the BG1 cell line in the presence of 0.1 nM 17-beta-estradiol (AID 1259244); also: nearly all actives have a fitted effect of over 50% in size
# Conditions: VM7Luc4E2 (BG1) ERE-luciferase, antagonist mode, 0.1 nM E2, 22 h; series mostly up to 92.4 µM; activity change, negative = inhibition: at the top concentration
# In short: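 Quantitative high-throughput screen in VM7Luc4E2 cells: compound plus 0.1 nM E2 (final), 22 h, 37C, 5% CO2; ONE-Glo added, 30 min room temperature, luminescence measured.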
# % is scaled to controls: 0 for no effect and ±100 for the full control effect; potency is read from the fitted curve at half-maximal effect.
# Sequence of Estrogen receptor (Homo sapiens) (P03372 whole entry, looked up): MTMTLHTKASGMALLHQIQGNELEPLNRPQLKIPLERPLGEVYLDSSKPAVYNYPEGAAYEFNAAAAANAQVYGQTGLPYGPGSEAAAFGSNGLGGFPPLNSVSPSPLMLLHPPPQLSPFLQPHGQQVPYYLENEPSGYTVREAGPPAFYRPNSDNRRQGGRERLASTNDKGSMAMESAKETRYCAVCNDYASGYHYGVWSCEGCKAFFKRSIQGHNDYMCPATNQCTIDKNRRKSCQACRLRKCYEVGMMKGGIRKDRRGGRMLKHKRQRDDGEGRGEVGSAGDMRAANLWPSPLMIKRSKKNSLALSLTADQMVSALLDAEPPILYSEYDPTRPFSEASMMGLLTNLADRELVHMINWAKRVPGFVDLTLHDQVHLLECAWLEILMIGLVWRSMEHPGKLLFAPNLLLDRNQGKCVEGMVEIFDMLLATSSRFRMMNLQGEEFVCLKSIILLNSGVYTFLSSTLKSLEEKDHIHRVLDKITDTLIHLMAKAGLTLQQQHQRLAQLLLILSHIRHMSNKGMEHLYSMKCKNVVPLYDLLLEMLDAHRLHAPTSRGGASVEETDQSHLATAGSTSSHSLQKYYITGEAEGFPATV
SMILES,"activity change, negative = inhibition",Potency
CCCCCCCCCCCCCCCCCO,0.173% [at 19 µM] (inactive),
OCCCCl,-8.1% (inactive),
NC(=O)c1ccccc1N,20.2% (inactive),
COc1cc(C(C)C)c2c(c1)S(=O)(=O)N(COc1cc(=O)n3cccc(OCCN4CCCCC4)c3n1)C2=O,-10.3% [at 19 µM] (inactive),
CCCCCCS,3.76% (inactive),
COc1ccccc1C=O,2.79% (inactive),
CCN=C1C=CC(=C(c2ccc(N(CC)CC)cc2)c2ccc(N(CC)CC)cc2)c2ccccc21,,0.682 µM (active)
c1ccc2c(c1)CCC2,17.9% (inactive),
Cc1cccc(C)n1,1.27% (inactive),
CCOCOCC,-5% (inactive),
C/C=C/CO,6.46% (inactive),
O=CC1CC1,-7.52% (inactive),
CCCCCCCOC(=O)c1ccccc1C(=O)OCCCCCCC,-8.08% (inactive),
CC1CCCCC1,8.45% (inactive),
CCCSS/C(CCO)=C(\C)N(C=O)Cc1cnc(C)nc1N,10.2% [at 42.5 µM] (inactive),
CCCCN(C)C,13.5% (inactive),
CC(=O)OC1CCCCC1,0.461% (inactive),
CCO[Si](C)(C)OCC,-8.62% (inactive),

SMILES,"activity change, negative = inhibition",Potency
CCCC(C)CCC(C)=O (configuration not stated),1.54% (inactive),
CCC(C)c1ccccc1 (configuration not stated),0.125% (inactive),
c1cc[nH]c1,3.98% (inactive),
COc1ccc(-n2nc(CCC(=O)N(C)O)cc2-c2ccc(Cl)cc2)cc1,,26.6 µM (active)
CCOB(OCC)OCC,-1.43% (inactive),
Cc1cccc(N(C)C)c1,-0.514% (inactive),
C=CC(C)(CCC=C(C)C)OC(=O)/C=C/c1ccccc1 (configuration not stated),11.7% (inactive),
CO[Si](CCC1CCC2OC2C1)(OC)OC (configuration not stated),5.8% (inactive),
CCCCCCCC(=O)OCC,0.893% (inactive),
Oc1ccc(-c2ccccc2)c(Cl)c1,24.6% (inactive),
O=Cc1ccc(F)cc1,11.9% (inactive),
NC(=O)C(=O)N/N=C/c1ccc([N+](=O)[O-])o1,34.8% [at 42.5 µM] (inactive),
COc1nccnc1CC(C)C,0.322% (inactive),
C=CC/C=C/C/C=C/C/C=C/C,0.138% (inactive),
O=c1cccc[nH]1,8.39% (inactive),
CCOC(OCC)C(=O)c1ccccc1,4.42% (inactive),
O=S(=O)(O)c1cc(S(=O)(=O)O)c2ccc3c(S(=O)(=O)O)cc(S(=O)(=O)O)c4ccc1c2c43,0.118% [at 19 µM] (inactive),

# Tested on: not listed separately
# Test: qHTS assay to identify small molecule HDAC inhibitors (AID 1259364); also: nearly all actives have a fitted effect of over 45% in size; as to activity change, negative = inhibition: top concentration of the series differs between compounds
# Conditions: HCT-116 HDAC-Glo I/II luminescence, 2 h; series mostly up to 92.4 µM; activity change, negative = inhibition: at the top concentration
# In short: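 Endogenous HDAC class I/II activity was measured in wild-type HCT-116 cells by HDAC-Glo luminescence after 2 h compound treatment.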
SMILES,"activity change, negative = inhibition",Potency
CCCCCCCCCCCCCCCCCO,-0.454% [at 19 µM] (inactive),
OCCCCl,-0.208% (inactive),
NC(=O)c1ccccc1N,1.65% (inactive),
COc1cc(C(C)C)c2c(c1)S(=O)(=O)N(COc1cc(=O)n3cccc(OCCN4CCCCC4)c3n1)C2=O,-2.47% [at 19 µM] (inactive),
CCCCCCS,0.658% (inactive),
COc1ccccc1C=O,7.12% (inactive),
CCN=C1C=CC(=C(c2ccc(N(CC)CC)cc2)c2ccc(N(CC)CC)cc2)c2ccccc21,,27.1 µM (active)
c1ccc2c(c1)CCC2,-0.496% (inactive),
Cc1cccc(C)n1,0.915% (inactive),
CCOCOCC,2.84% (inactive),
C/C=C/CO,5.34% (inactive),
O=CC1CC1,3.4% (inactive),
CCCCCCCOC(=O)c1ccccc1C(=O)OCCCCCCC,4.27% (inactive),
CC1CCCCC1,5.28% (inactive),
CCCSS/C(CCO)=C(\C)N(C=O)Cc1cnc(C)nc1N,-1.78% [at 42.5 µM] (inactive),
CCCCN(C)C,1.91% (inactive),
CC(=O)OC1CCCCC1,-0.794% (inactive),

# Source: PubChem BioAssay (Tox21)
